Measured values taken from ChEMBL document CHEMBL4513216, “Probing the Open Global Health Chemical Diversity Library for Multistage-Active Starting Points for Next-Generation Antimalarials” (ACS Infect Dis, 2020).
The whole screen tested about 69,000 compounds, of which about 8,600 (12%) showed an effect of 50% or more. Many of the other results were omitted from the sample, so strong results are more common in it than they were.

test system: Plasmodium berghei; test: Screen against P. berghei liver stage (PbLuc), transformed with Luciferase, at 10uM; assay type: functional, HepG2; details: tested at 10 uM

SMILES | INHIBITION
CC(C)Oc1cccc(F)c1C(C(=O)O)N(C)Cc1ccon1 (configuration not stated) | 71.2%
CC(C)CN(c1cn[nH]c1)S(=O)(=O)c1cccc(C#N)c1 | 10.8%
Cn1cccc1CNCC1CCCn2cc(C(C)(C)C)nc21 (configuration not stated) | 22.3%
CC(NC(=O)c1cc(=O)n(C)c(=O)n1C)c1ccccc1-n1cccn1 (configuration not stated) | 0.426%
O=C(Cn1nc(C(F)(F)F)c(Cl)c1C1CC1)NN1CCOCC1 | -3.11%
O=S(=O)(c1ccccc1)N1CCCC(c2nccs2)C1 (configuration not stated) | 31.6%
C=C(C)CNCC1(O)CCCN(Cc2ccc(F)c(F)c2)C1=O (configuration not stated) | 41.7%
CC[C@@H]1N(Cc2ccc(C)s2)CCC[C@]12CCC(=O)N2C | -24.5%
COc1ccc(Cl)cc1C(=O)NC(CC(=O)O)c1cccs1 (configuration not stated) | 29.7%
OC1(Cn2ccc3ncccc32)CCN(Cc2cc(F)cc(F)c2)CC1 | 54.4%
O=C(O)C1CN(c2cccc(Cl)c2)CCO1 (configuration not stated) | -6.92%
CCS(=O)(=O)N(C)C1CCN(c2cccc(F)c2C(C)=O)CC1 | -9.35%
COc1cccc(CNCc2ccnc(N3CCOCC3)c2)c1OC | 50.5%
Cc1nc(Nc2nnc(C)s2)cc(C2CCCN2C2CCCC2)n1 (configuration not stated) | 28%
CCCN1CCN(C(=O)c2ccc3ccccc3n2)[C@H]2CS(=O)(=O)C[C@H]21 | -15.1%
COCCNC(=O)c1cc(S(=O)(=O)N2CCCC2)cs1 | 10.3%
CN1CCC(C)(CN(C)Cc2ccc(CCC(C)(C)O)cc2)C1 (configuration not stated) | 32.4%
CN(C)C(=O)[C@H]1C[C@H]2CN(CCc3ccccc3)C[C@@H]1O2 | 66%
CNc1nc(C2CCCN2C(C)=O)nc2c1CCN(CC1CC1)C2 (configuration not stated) | -2.42%
Cc1ccc2nc(C)cc(C(=O)N[C@H]3COC[C@@H]3N3CCOCC3)c2c1 | 66.5%
O=C(c1ccco1)N1CCCC2(C1)CN(c1nncs1)CCO2 (configuration not stated) | 45.7%
CCc1ocnc1C(=O)N1CCCC1c1noc(C)n1 (configuration not stated) | 5.07%
COc1cccc(CC2(C(=O)O)CCN(c3nccs3)CC2)c1 | 22.3%

SMILES | INHIBITION
O=C(c1cnccn1)N1CCC2(CC1)C(=O)NCC2c1ccccc1 (configuration not stated) | 49.7%
CN(Cc1cccnc1)[C@@H]1CN(C(=O)c2ccoc2)[C@@H]2CCCO[C@H]12 | -2.35%
CC(C)c1ncncc1C(=O)NCCN1CCOCC1 | -1.33%
COc1ccc(NC(=O)CSc2ccc3nncn3n2)c(OC)c1 | 27%
CS(=O)(=O)N1CCC2(CC1)CC(CC(=O)NC1CC1)c1ccccc12 (configuration not stated) | 37%
CC(Cn1ccnc1)NC(=O)NCCN1CCCCCC1=O (configuration not stated) | 5.29%
COc1c(C)cnc(CN2CCCC(c3noc(C4CC4)n3)C2)c1C (configuration not stated) | 17.1%
Cc1cc(CN2CCC(N(C)Cc3nnc(C4CC4)n3C)C2)on1 (configuration not stated) | 19.2%
Cc1nnc(CN(Cc2ccc3c(c2)OCO3)C2CCCCC2)o1 | -9.76%
CCCOc1ccc(C(=O)Oc2cc(=O)n3cccc(C)c3n2)cc1 | 0.207%
Cc1cc(-c2cnc(NC3CC3)nc2-c2ccco2)on1 | -21.4%
Cc1csc(CNC(=O)NC(C)c2ccc3c(c2)CCC(=O)N3)n1 (configuration not stated) | 9.64%
Cn1cc(C[C@H]2[C@@H](O)CCN2C(=O)c2ccc[nH]2)cn1 | 4.27%
CSc1ccc(CN(C(=O)c2cc(=O)[nH]c(=O)[nH]2)C2CC2)cc1 | 59.1%
CN(CCC#N)C(=O)CN1CCCC1c1cccs1 (configuration not stated) | -85%
CNCC1CCC(c2cc(CN(C)C(=O)c3cnccn3)n(C)n2)CC1 (configuration not stated) | 25.8%
O=C(Cc1ccsc1)NCC1OCCc2cn(CC3CC3)nc21 (configuration not stated) | -46.6%
CCc1ncncc1C(=O)N1CCCC(n2nc(C)nc2C)C1 (configuration not stated) | -31.8%
COCC(=O)N1CCCC1c1ccc(C(=O)NCc2ccccc2Cl)s1 (configuration not stated) | -9.66%
NC(=O)C1CN(C(=O)Nc2ccccc2Oc2ccccc2Cl)CCO1 (configuration not stated) | -67.7%
COc1ccc(CN2C[C@@H]3CCCO[C@@H]3[C@H](NC(=O)CC3CC3)C2)cc1 | -3.52%
CC(=O)NCCNC(=O)CN1CCOC(Cn2cc(C)cn2)C1 (configuration not stated) | 25.6%
CS(=O)(=O)NCc1cnc2n1CCN(Cc1ccsc1)CC2 | 30.1%

SMILES | INHIBITION
O=C1CNc2ncnc(NCc3cccs3)c2N1 | -25.5%
CCCN(Cc1ccc(S(=O)(=O)NC)cc1)Cc1ccccc1OC | 38.6%
CCc1csc(C2CCCN(C(=O)c3cnc[nH]3)C2)n1 (configuration not stated) | 10%
CC(=O)N1CCC2(CC1)CN(CC1CC1)c1ccc(F)cc12 | 37.6%
CC(C)c1ncc2c(n1)CN(Cc1cccc(C(N)=O)c1)CC2 | -34%
CN(CCCNC(=O)C1CCc2cn[nH]c2C1)c1ccccc1 (configuration not stated) | 24.3%
Cn1c(CN2CCC(N3CCNC3=O)CC2)cc(=O)n(C)c1=O | 29%
CO[C@@H]1CCN(C(=O)c2ccccn2)[C@H]1Cc1ccccc1 | -15.1%
Oc1cccc(CNCC2CCCO2)c1 (configuration not stated) | 35.5%
Cc1c[nH]c(CN2CCCn3nc(CNS(C)(=O)=O)cc3C2)n1 | 66.6%
c1cnc(N2CCCC(Cc3nccs3)C2)nc1 (configuration not stated) | 11.685%
Cc1ccc(NS(=O)(=O)c2ccc(C#N)cc2)c(CN(C)C)c1 | -33.5%
Cc1ccsc1CNC1CCCc2c1cnn2C (configuration not stated) | -2.19%
CC1COCCN1C(=O)Cc1cc(Cl)c2c(c1)OCCCO2 (configuration not stated) | 0.348%
COCCO[C@H]1CCN(c2cc(OC)ncn2)[C@H]1Cc1cnn(C)c1 | 76.2%
Nc1c(N2CCOCC2)ncnc1N1CCOCC1 | 50%
Cc1nc(CN2CCN(C(C)c3nc(C4CC4)no3)CC2)no1 (configuration not stated) | -21.9%
COc1ccc(-c2nc(CN3CC(n4cccn4)C3)no2)cc1 | 25.8%
CN(Cc1cccnc1)C1CC2(CCN(c3ncccn3)CC2)C1 | -20.8%
CCN(CC)CCn1c(=O)oc2ccccc21 | -5.1%
COCc1cn(C2CCN(CCC(C)c3ccccc3)CC2)nn1 (configuration not stated) | 55.7%
